Laboratory results reported in the supplement of paper PMC9023506.
Structures can show the parent of a compound that is named as a salt.

The compounds below were run on Danio rerio larvae (5 dpf) (assay: excitability to 1-s acoustic pulses, difference vs DMSO (percentage points (treated minus DMSO)); higher = more of the behaviour than the DMSO vehicle control). Conditions: 10 µM; exposure time: 3 h pre-incubation + 3 h imaging.
How it was run: (§1)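 Library drugs were diluted 1000× from DMSO stocks into egg water to reach 10 µM and applied to 5-dpf wild-type zebrafish larvae in 96-well ProxiPlates, 48 larvae per drug. The larvae stayed exposed for 3 h before imaging and for the 3 h of imaging at 28.5 °C. Behaviour scores, given in percentage points, are the treated mean minus the vehicle mean for movement and upper-half location.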
For `CC(=O)S[C@@H]1CC2=CC(=O)CC[C@]2(C)[C@H]2CC[C@@]3(C)[C@@H](CC[C@@]34CCC(=O)O4)[C@H]12` [Spironolactone], the “excitability to 1-s acoustic pulses” value was 1.36. `O=C(O)C[C@H](O)C[C@H](O)/C=C/c1c(C2CC2)nc2ccccc2c1-c1ccc(F)cc1` [Pitavastatin calcium] was tested, and the “excitability to 1-s acoustic pulses” value was 0.628. `CC(C)n1c(/C=C/C(O)CC(O)CC(=O)O)c(-c2ccc(F)cc2)c2ccccc21` (stereo unspecified) [Fluvastatin sodium] was tested, and the “excitability to 1-s acoustic pulses” value was 3.77.

The compounds below were run on Danio rerio larvae (5 dpf) (assay: activity during period 15 (no stimuli), difference vs DMSO (percentage points (treated minus DMSO)); higher = more of the behaviour than the DMSO vehicle control). Conditions: 10 µM; exposure time: 3 h pre-incubation + 3 h imaging.
How it was run: as §1
`NC(=O)OCC(COC(N)=O)c1ccccc1` [Felbamate] was tested, and the “activity during period 15” value was 0.376. For `COC(c1ccccc1)(c1ccccc1)[C@H](Oc1nc(C)cc(C)n1)C(=O)O` [Ambrisentan], the “activity during period 15” value was -4.72. In the case of `C=C1[C@H](CO)[C@@H](O)C[C@@H]1n1cnc2c(=O)[nH]c(N)nc21` [Entecavir], the “activity during period 15” value is reported as -0.773. `N#Cc1ccc2[nH]cc(CCCCN3CCN(c4ccc5oc(C(N)=O)cc5c4)CC3)c2c1` [Vilazodone hydrochloride] was tested, and the “activity during period 15” value was -28.4. In the case of `CCOc1ccccc1OCCN[C@H](C)Cc1ccc(OC)c(S(N)(=O)=O)c1` [Tamsulosin hydrochloride], the “activity during period 15” value is reported as 2.6. `CC(CCc1ccc(O)cc1)NCCc1ccc(O)c(O)c1` (stereo unspecified) [Dobutamine hydrochloride] was tested, and the “activity during period 15” value was -8.99. In the case of `Cc1ccc(N(CC2=NCCN2)c2cccc(O)c2)cc1` [Phentolamine Mesylate], the “activity during period 15” value is reported as 4.99. In the case of `CC(C)n1c(/C=C/C(O)CC(O)CC(=O)O)c(-c2ccc(F)cc2)c2ccccc21` (stereo unspecified) [Fluvastatin sodium], the “activity during period 15” value is reported as 5.99.
